GLS inhibitor – qHTS for Inhibitors of Glutaminase (GLS); 410,000 tested, 0.21% active; GLS enzymatic activity, qHTS titration; Potency, µM (doses to about 45.5 µM), for the others: at the highest dose activity change, negative = inhibition, actives largely listed as inhibitors; Glutaminase kidney isoform, mitochondrial (Homo sapiens), O94925; note: % is set by controls: 0 for no effect and ±100 for the full control effect
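Enzyme dispensed in phosphate buffer (45 mM, pH 8.2, 0.02% Tween-20), compounds pinned in, then 1 mM L-glutamine solution and the glutamate oxidase–HRP–Amplex Red mix added; fluorescence read immediately and again after 30 min at room temperature.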
JMJD2A Tudor inh – qHTS Assay for Inhibitors of JMJD2A-Tudor Domain | 390,000 tested, 4.4% active | Lysine-specific demethylase 4A (Homo sapiens), O75164 | Potency, µM (series often up to 114 µM), for the others: at the highest dose activity change, negative = inhibition, most hits filed as inhibitors | AlphaScreen JMJD2A-Tudor / H3K4me3 peptide binding; note: % is set by controls: 0 for no effect and ±100 for the full control effect; nearly all actives have a fitted effect of over 50% in size
G9a inh – qHTS Assay for Inhibitors of Histone Lysine Methyltransferase G9a. Histone-lysine N-methyltransferase EHMT2 (Homo sapiens), Q96KQ7. G9a H3K9 monomethylation, AlphaScreen, 2 h. Potency, µM (highest dose often 102 µM), for inactives: top-dose activity, negative = inhibition, most hits filed as inhibitors. 350,000 tested, 8.8% active. AID 504332, 2011; note: % is set by controls: 0 for no effect and ±100 for the full control effect; nearly all actives have a fitted effect of over 75% in size
Target sequence (Q96KQ7 913-1193 limits assumed): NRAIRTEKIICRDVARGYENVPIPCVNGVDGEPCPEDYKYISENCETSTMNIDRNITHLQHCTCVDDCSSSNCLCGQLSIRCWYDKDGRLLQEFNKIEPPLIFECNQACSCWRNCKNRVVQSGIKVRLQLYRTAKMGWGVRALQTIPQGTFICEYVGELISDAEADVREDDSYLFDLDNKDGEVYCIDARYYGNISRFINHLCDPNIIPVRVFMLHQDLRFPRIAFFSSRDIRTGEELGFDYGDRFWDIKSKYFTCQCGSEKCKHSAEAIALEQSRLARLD
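Readings reflect AlphaScreen signal from monomethyl-H3K9 antibody detection. HMT at 20 nM; substrate b-H3K9 500 nM; cofactor SAM 20 uM; 2 h RT reaction; compounds tested as titrations in qHTS with 15 min preincubation.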
BAZ2B block – qHTS Assay for Inhibitors of BAZ2B; Bromodomain adjacent to zinc finger domain protein 2B (Homo sapiens), Q9UIF8; AlphaScreen BAZ2B-H3K14Ac peptide displacement; Potency, µM (highest dose often 114 µM), for inactives: at the top dose activity change, negative = inhibition, hits mostly inhibitors; 360,000 tested, 4.4% active; note: % is set by controls: 0 for no effect and ±100 for the full control effect; nearly all actives have a fitted effect of over 60% in size
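BAZ2B (50 nM) with biotin-H3(5-23)K14Ac peptide (50 nM) in PBS pH 7.4, 0.01% Tween-20, preformed 30 min, then compound 30 min at room temperature; top concentration 110uM. AlphaScreen streptavidin donor/nickel chelate acceptor beads (10 ug/mL final), 20 min dark, signal read.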
HP1b binding inh – HTS for Inhibitors of HP1-beta Chromodomain Interactions with Methylated Histone Tails; Potency, µM (highest dose often 114 µM), for the others: at the top dose activity change, negative = inhibition, actives largely listed as inhibitors; 390,000 tested, 0.56% active; AlphaScreen HP1-beta / biotin-H3K9me3 peptide binding; AID 540317, 2011; Chromobox protein homolog 1 (Homo sapiens), P83916; note: nearly all actives have a fitted effect of over 70% in size
Target sequence (P83916 whole entry, looked up): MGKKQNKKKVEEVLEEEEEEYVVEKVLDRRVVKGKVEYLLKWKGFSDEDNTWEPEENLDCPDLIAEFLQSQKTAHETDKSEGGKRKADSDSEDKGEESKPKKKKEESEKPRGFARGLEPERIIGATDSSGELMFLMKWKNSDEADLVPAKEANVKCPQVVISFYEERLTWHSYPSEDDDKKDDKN
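Compound inhibition of the preformed complex between 50 nM HP1-beta and 50 nM biotinylated H3K9me3 peptide was read by AlphaScreen. Buffer was PBS pH 7.4 with 0.01% Tween-20. Incubations ran 30 min at room temperature, with 10 ug/mL donor/acceptor beads.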
The depositor's hits bear a star; ? = inconclusive; · = not tested or not shown; ! = a repeat was not active; [ ] = another dose, or the depositor's remark. This is a sample that favours compounds with a hit; in the whole collection about 10% have one here. Calls come from the whole dose curve; as a rule, active = well fitted curve in the direction sought with a large enough effect; inconclusive = small, poorly fitted or top-dose-only effect, or another doubt; inactive = no such curve, though single readings can be large; an effect the other way counts as inactive or inconclusive. Potency is the fitted concentration of half-maximal effect.

SMILES	GLS inhibitor	JMJD2A Tudor inh	G9a inh	BAZ2B block	HP1b binding inh
COc1ccc(-c2nnc(SCC(=O)Nc3cc(OC)ccc3OC)nc2-c2ccc(OC)cc2)cc1	5.4%	?	-36.1%[59 µM]	7.94µM*	4.5%
COc1ccccc1N1CCN(C(=O)CSc2nnc(NC(=O)c3ccco3)s2)CC1	2.2%	-2.9%	50.1µM*	-4.5%	15.2%
CC(C)C(=O)Nc1cc(S(=O)(=O)N2CCOCC2)ccc1N1CCCCC1	?	-25.5%	·	·	?
CCCNC(=O)Cn1nc(-c2ccccc2OC)ccc1=O	-8.2%	·	·	·	·
Oc1ccc(N2CCN(c3ccnc4cc(Cl)ccc34)CC2)cc1	15.7%	56.2µM*	8.91µM*	?	?
COC(=O)N(C)C[C@@H]1OCc2cn(nn2)CCCC(=O)N([C@@H](C)CO)C[C@H]1C	9.6%	·	·	·	·
CC(C)c1ccc(-c2nnc(SCC(=O)NC3CC3)n2C)cc1	-1.0%	0.7%	27.5%	-1.2%	45.7%
COc1ccc(C2C3=C(CC(C)(C)CC3=O)Nc3c2c(=O)n(C)c(=O)n3C)cc1OC (stereo unspecified)	12.6µM*	?	26.5%[12.7 µM]	-20.5%	-13.3%
O=C(c1cc(-c2cccc(Cl)c2)on1)N1CCOCC1	-11.1%	-12.7%	4.3%	8.0%	8.7%
Oc1ccc(/C=N/N2CCN(C3c4ccccc4-c4ccccc43)CC2)c(O)c1	1.2%	39.8µM*	39.8µM*	?	?
CC1CC(C)CN(c2nc(N(C)c3ccccc3)nc(N)c2[N+](=O)[O-])C1 (stereo unspecified)	-2.4%	39.8µM*	10µM*	?	-24.6%
COc1ccc(-n2c(C)cc(C(=O)CSc3ccc(NC(C)=O)cc3)c2C)cc1	9.3%	?	?	44.7µM*	?
COc1ccccc1-n1c(-c2ccc(Cl)cc2)c[nH]c1=S	-24.7%	?	?	?	-7.9%
Nc1ccc(C(=O)N/N=C\c2cc(N=Nc3cccc4ccccc34)ccc2O)cc1	0.8%	?	-7.0%[0.501 µM]	44.7µM*	?
Cc1ccc(S(=O)(=O)CCC(=O)OCC(=O)N2CCN(c3ccccc3)CC2)cc1	6.1%	-13.7%	10.4%[2.33 µM]	1.7%	13.1%
O=C(CN1C(=O)/C(=C/c2ccccc2)SC1=S)NNC(=O)c1ccccc1O	8.1%	-16.6%	-4.4%	79.4µM*	34.9%
COc1cccc(C(NC(C)=O)c2nc(-c3cccc(F)c3)cs2)c1 (stereo unspecified)	2.2%	·	·	·	·
O=C(CSc1nnc(-c2ccc(O)cc2)o1)NNC(=O)c1ccncc1	0.0%	?	17.8µM*	?	8.5%
N#Cc1nc(Nc2cc(Cl)cc(Cl)c2)nc(NC2CCCC2)n1	·	-5.5%	·	·	·
Cc1cc(Nc2cccc([N+](=O)[O-])c2)c2cccc(C)c2n1	6.4%	-32.4%	·	-10.6%	15.9%
c1csc(CNc2ccc3c(c2)OCCO3)c1	9.6%	?	3.55µM*	50.1µM*	3.2%
Cc1cccc(NC(=O)c2cc3cc([N+](=O)[O-])ccc3s2)n1	0.6%	-5.5%	-26.2%	6.8%	34.7%
CCOc1ccc(CCNC(=O)c2nn(C)c3c2CSc2ccccc2-3)cc1	1.0%	-9.6%	-33.8%[59 µM]	-13.9%	-28.0%
Cc1ccc(OCC(=O)Nc2ccc(N(C)C)cc2)cc1	16.0%	?	8.91µM*	-3.8%	?
CSc1oc(-c2ccco2)nc1S(=O)(=O)c1ccc(F)cc1	-6.1%	-25.0%	?	6.2%	26.0%
SMILES	GLS inhibitor	JMJD2A Tudor inh	G9a inh	BAZ2B block	HP1b binding inh
Cc1ccccc1C(=O)Nc1ccccc1N1CCN(C(=O)c2ccccc2)CC1	-8.3%	-14.3%	51.1%	-22.8%	30.6%
Nc1c2c(nc3cccc(Cl)c13)N(c1ccccc1)CC2	-10.0%	-13.7%	18.2%	6.2%	17.6%
CCc1nnc2c3ccccc3nc(Nc3ccccc3OC)n12	-2.8%	-6.2%	-35.7%[59 µM]	-2.4%	9.7%
COc1ccc(S(=O)(=O)/N=C2/NC(=O)/C(=C\c3ccco3)S2)cc1	17.9%	-25.3%	8.91µM*	?	6.4%
O=C(/C=C/c1cccc(Cl)c1)NCCCN1CCOCC1	-9.7%	0.0%	-3.0%	0.8%	38.6%
CC(C)c1ccc(C(=O)N2CCCCC2c2cc(C(=O)NCc3cccnc3)no2)cc1 (stereo unspecified)	5.3%	·	·	·	·
COC(=O)CC(c1ccc(C#N)cc1)n1c(C)ccc1C (stereo unspecified)	-8.3%	-19.9%	5.7%	-18.7%	14.8%
CC(C)Oc1cccc(-c2cc(C(=O)NC(=S)N(C)c3ccccc3C(=O)O)c3ccccc3n2)c1	21.6%	-27.3%	22.4µM*	-37.3%	?
Cc1cccc(C)c1N(CCCc1cccnc1)C(=O)[C@@H](C)N	-1.0%	·	·	·	·
O=C(Cn1c(=O)oc2ccccc21)Nc1n[nH]c(=S)s1	-17.5%	3.55µM*	1.26µM*	-25.2%	?
Cc1cccc(CSc2nnc([C@@H]3CCCN3)o2)c1	27.4%	-2.8%	·	17.2%	56.5%
CC(C)C[C@H]1CN(CCCC[C@H]2CNC(=O)C(=O)N2CC2CCCCC2)C(=O)C(=O)N1Cc1ccccc1	-28.0%	·	·	·	·
CC(C)c1ccc(O)c(NC(=S)NC(=O)c2ccc3c(c2)OCO3)c1	8.0%	?	12.6µM*	?	-11.4%
Nc1nn(-c2ccccc2)c(N)c1N=Nc1cccc(F)c1	-1.4%	35.5µM*	20µM*	35.5µM*	?
COc1ccc(N2CCN(c3ccnc4cc(Cl)ccc34)CC2)cc1	26.2%	35.5µM*	31.6µM*	39.8µM*	39.8µM*
COc1ccccc1-n1nnnc1SCC(=O)NCC1CCCO1 (stereo unspecified)	-7.5%	-10.3%	56.2µM*	1.4%	26.1%
Cc1ccc(N2CC(C(=O)Nc3nnc(SCCC4OCCO4)s3)CC2=O)cc1 (stereo unspecified)	-0.8%	-9.6%	12.6µM*	-8.7%	31.4%
O=C(Nc1ccccc1F)c1ccc2ncsc2c1	2.3%	-10.4%	44.7µM*	6.7%	46.8%
O=C(CN1CCOCC1)Nc1ccc(C2CCCCC2)cc1	1.3%	-16.0%	-12.2%[59 µM]	-5.7%	31.5%

From PubChem
